# Compound activity as filed in PubChem BioAssay.
# D1 antag – human D1 dopamine receptor antagonism | 360,000 compounds, 3.2% hits | HEK293 TREx D1 cells, calcium flux, dopamine EC80; hits give low values | activity change, negative = inhibition, % at 10 µM | P21728; in the data active means activity change below about -30%; further: on the % scale 0 is the no-effect control and ±100 the full control effect
#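 Kinetic fluorescence of a calcium dye serves as the read-out. D1-expressing Hek293 Trex cells, induced overnight at 30 C, are exposed to compound for 180 s before an EC80 dopamine addition, then read 180 s further.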
# D1 agonist – activates the human D1 dopamine receptor; P21728; HEK293 T-REx D1 cells, calcium flux, agonist mode; activation, % at 2 µM; 360,000 compounds, 1% hits; AID 504660; further: 0% is about no effect
#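 Inducible HEK293 T-REx D1 cells, force-coupled to calcium signalling, were plated at 4000 cells/well with tetracycline and held overnight at 30 C. After no-wash calcium dye loading, compound-evoked calcium rise over 180 s flagged agonists.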
# TRHR ag – TRH receptor (human) agonism | P34981 | TRHR cells, calcium flux fluo-8, FDSS agonist mode | activation, % at 2 µM | 360,000 compounds, 0.18% hits; further: 0% is about no effect
# Target sequence (P34981 whole entry, looked up): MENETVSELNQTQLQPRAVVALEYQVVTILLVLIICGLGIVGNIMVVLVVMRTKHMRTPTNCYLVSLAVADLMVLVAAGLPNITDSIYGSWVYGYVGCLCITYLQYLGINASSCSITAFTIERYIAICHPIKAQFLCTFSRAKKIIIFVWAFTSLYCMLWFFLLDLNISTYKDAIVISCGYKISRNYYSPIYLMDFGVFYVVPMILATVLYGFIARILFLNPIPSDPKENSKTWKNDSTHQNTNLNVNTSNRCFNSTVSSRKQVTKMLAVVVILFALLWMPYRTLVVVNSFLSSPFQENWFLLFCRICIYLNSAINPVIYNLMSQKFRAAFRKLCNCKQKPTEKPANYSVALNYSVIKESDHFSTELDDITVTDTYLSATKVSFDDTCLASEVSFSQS
#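 Fluo-8-loaded TRHR cells; 10 s baseline, compound added, kinetic Ca2+ fluorescence read 1/s, agonist mode.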
# D1 potentiator – enhances dopamine response at the human D1 receptor. P21728. HEK293 TREx D1 cells, calcium flux, dopamine EC20 potentiation. potentiation, % at 10 µM. 360,000 compounds, 0.036% hits. AID 504651; in the data active means potentiation above about 30%; further: 0% is about no effect
# TRHR enhancer – TRH receptor (human) allosteric enhancement; 360,000 compounds, 0.66% hits; enhancement, % at 2 µM; TRHR cells, fluo-8 calcium fluorescence, EC20 TRH enhancement; P34981; AID 493056; in the data active means enhancement above about 30%; further: 0% is about no effect
#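 Enhancer read-out: after compound pinning and an initial kinetic agonist-mode read, an EC20 of TRH (10 nM final) was injected and fluo-8 calcium signal (Ex 480/Em 530) followed at 1 s/cycle for 100 cycles in TRHR-expressing cells.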
# * = called active by the depositor; ! = repeats disagree. A selection: hits, their analogues and other compounds. The true share with any hit is near 4.7%. Unless noted, no stated cut-off is given here; in the data, active means activation above about 30%; inactive means the rest.
SMILES,D1 antag,D1 agonist,TRHR ag,D1 potentiator,TRHR enhancer
COc1ccc(NC(=O)C(=O)c2cc(C)n(-c3ccc(C)cc3)c2C)cc1Cl,-53*,4,0,-2,-2
COc1cc(Cl)c(NC(=O)CN(C)S(=O)(=O)c2ccc3c(c2)CCCC(=O)N3)c(OC)c1,-23,6,-2,-9,15
COc1ccc(OC)c(/C=C/C(=O)OCC(=O)Nc2ccc(Cl)c(S(=O)(=O)N(C)C)c2)c1,-35*,7,0,3,0
CCc1ccc(N(CC(=O)NC2CC2)S(=O)(=O)c2ccc(C)cc2)cc1,-43*,1,0,-6,-6
COc1ccc(CCN2C(=O)N(c3ccc(F)cc3)C(=O)C2CC(=O)Nc2ccccc2)cc1 (stereo not given),3,-1,0,0,-6
CCOc1ccc(CCNC(=O)c2nn(C)c3c2CSc2ccccc2-3)cc1,-3,2,0,-1,3
COc1ccccc1C(=O)NNC(=S)NC(=O)c1cc(OC)c(OC)c(OC)c1,0,11,0,-4,-4
Fc1ccc(-c2nc3cnccn3c2NC2CCCC2)cc1,-36*,1,0,-2,-3
CC1CCC(NC(=O)CCc2cn(Cc3ccc(F)cc3)c3ccccc23)CC1 (stereo not given),-11,2,0,-3,13
CC(C)Cc1ccc(C(=O)Nc2ccc(Cc3ccncc3)cc2)o1,0,1,0,-3,38*
CNCCOc1ccccc1-c1ccccc1,-1,1,-1,-3,-2
Cn1cc(C(=O)Nc2ccc3c(c2)CCC3)cn1,-31*,1,0,-4,-1
Cc1c(C(=O)Nc2ccc(F)cc2F)oc2c1-c1nn(Cc3c(F)cccc3Cl)cc1CC2,-8,1,0,7,0
Cc1ccc(NC(=O)Cn2cc(S(=O)(=O)Cc3ccc(F)cc3)c3ccccc32)cc1Cl,-6,3,0,8,0
Cc1ccc2c(c1)nnn2C1CCN(CC(=O)Nc2ccccc2N2CCOCC2)CC1,-30*,3,-1,-13,1
COc1cccc(C2=NOC(C(=O)Nc3ccc4c(c3)OCO4)C2)c1 (stereo not given),-16,8,3,9,3
COc1cc(C(=O)OCCCN(C)C)cc(OC)c1OC,-39*,1,0,-2,-6
COc1cc(C2C(=O)N(C3CCCCC3)CC(=O)N2CCc2ccccc2)ccc1OC(C)C (stereo not given),-5,-5,-1,1,6
Nc1cccc(/C=C/c2ccncc2)c1,-41*,1,0,0,3
CCOC(=O)C1=C(CN2CCCCCC2)NC(=O)NC1c1ccc2c(c1)OCO2 (stereo not given),11,7,0,-1,-6
Oc1[nH]c(=S)sc1/C=C1\C(c2ccccc2)=Nc2ccccc21,0,38*,9,-7,-7
COc1ccc(C)cc1NC(=O)CCn1nc(C)cc1C,-4,3,0,-5,1
O=C(OCn1nnc2ccccc2c1=O)c1ccc(Br)o1,4,3,-1,-1,33*
COc1ccc(NS(=O)(=O)c2cccc(C(=O)NC3CCN(Cc4ccccc4)CC3)c2)cc1,-33*,2,1,0,12
COc1ccc(NC(=O)C2=CC(c3ccc(C)cc3)=NS(=O)(=O)N2C)cc1,-33*,18,-1,0,-2
SMILES,D1 antag,D1 agonist,TRHR ag,D1 potentiator,TRHR enhancer
COc1ccc(N(Cc2ccccc2)C(=O)CSc2nnc(Cn3nnc4ccccc43)o2)cc1,10,4,1,3,17
COc1ccccc1NC(=O)C1=C(C)Nc2c(C(=O)Nc3cccc(C)c3)cnn2C1c1ccccc1Cl (stereo not given),5,4,1,2,16
O=C(Cn1ncc2c(Cl)cccc21)NCc1cccc(Br)c1,-30*,9,-1,-5,-4
CC1=NN(c2cccc(F)c2)C(=O)/C1=C/c1ccc(N(C)C)cc1,-85*,-1,0,-14,-27
CCCCN(C)CCCNC(=O)C1CCN(c2nc3ccc(CC)cc3s2)CC1,-53*,84*,3,3,-1
CCOC(=O)C1=NN(C(=O)c2cccc(Br)c2)C(O)(C(C)(C)C)C1 (stereo not given),-9,51*,22,-10,-8
O=C(NCNC(=O)c1ccccc1)c1ccccc1,-19,1,0,-5,0
COc1ccccc1N1CCN(Cc2cccc(OC)c2OC)CC1,-42*,8,0,-8,-1
